Activity calls are given as the source filed them. Rule for the calls: active = hit-call score of the fitted dose curve at least 0.9, where 1 is the maximum; inactive = score below 0.9.

By AC50 is commonly meant the midpoint of the concentration-response curve, whichever way the signal moves.

Read-out in the experiment: cysteine-aspartic acid protease (CASP8), CASP8 (gene 841)
In words: LTEA_HepaRG_CASP8: Life Technologies and Expression Analysis (LTEA) Assay for cysteine-aspartic acid protease (CASP8) using HepaRG (AID 2283480). The note with it: mRNA level, 48 h; actives raise or lower the signal. The procedure: LTEA_HepaRG is a cell based, multiplexed-readout assay that uses HepaRG, a human liver cell line, with measurements taken at 48 hours after chemical dosing on a 96-well plate.LTEA_HepaRG_CASP8 is one of 102 assay component(s) measured in the LTEA HepaRG cell culture assay. It is a marker of Cell proliferation, survival, death.Data from the assay component LTEA_HepaRG_CASP8 was analyzed into 1 endpoint. This assay endpoint, LTEA_HepaRG_CASP8, was analyzed with bidirectional fitting relative to DMSO as the negative control and baseline of activity. Using a type of inducible reporter, measures of mRNA induction for gain or loss-of-signal activity can be used to understand regulation of transcription factor activity. To generalize the intended target to other relatable targets, this assay endpoint is annotated to the protease intended target family, where the subfamily is cysteine protease.
A total of 1060 chemcials from the ToxCast library were tested in eight-point concentration-response experiments. Cell culture and cytotoxicity assays were conducted at Thermo Fisher Scientific's Custom Services facility (Madison, WI). A single lot of human HepaRG cells (Thermo Fisher Scientific, Frederick, MD) was used for the cell culture experiments. 96-well format collagen type I coated plates of human HepaRG cells were prepared using established methods. Briefly, cryopreserved HepaRG cells were thawed, plated at a density of approximately 100,000 cells/well in HepaRG Thaw, Plate, and General Purpose media (HPRG770, Thermo Fisher Scientific), and incubated for 48 hours. 0.5% DMSO was selected as vehicle control to balance the requisite need of DMSO in HepaRG cultures to maintain differentiation (for example, baseline metabolism, proportions of hepatocytes vs. cholangiocytes), while enabling further hepatic receptor pathway activation (for example, PXR and CAR) in response to chemical exposure. 48 hours after plating, the culture medium was replaced with HepaRG Serum-Free Incudtion Media. Cells were exposed to each test chemical in duplicate and maintained in CO2 incubators for another 48 hours. Chemical plates were thawed to room temperature and 200x concentrations of treatment groups were prepared. 8-point conentration-reponse curves were made with the highest exposure at 100 uM, followed by half-log dilutions, all in 0.5% DMSO. Each test plate contained variouse controls, induction positive controls (1mM phenobarbital), cytotoxicity positive controls ([…] aflatoxin B1), vehicle controls (0.5% DMSO), and total lysis controls (0.5% DMSO). Cell morphology images were taken using an Essen IncuCyte FLR automated microscope, with six 96-well plates imaged in about 24 minutes. Images were captured and exported and JPEG files. Spent culture media was transfered to black-well plates for the LDH assay, and remaining media was sorted at -80 C for later use. Cells were treated with RLT buffer and frozen until shipped for gene expression analysis. Total RNA was isolated from the cell suspension in 75 uL of Buffer RLT (Qiagen, Germantown, MD 20874) by Quintiles/Expression Analysis (Durham, NC) using a custom isolation procedure. Total RNA from each plate well was transferred to a preamplification plate. Fluidigm's 96.96 Dynamic ArrayTM (Fluidigm, Amsterdam, the Netherlands) technology was used for gene expression analyses by quantitative reverse transcription polymerase chain reaction (qRT-PCR, performed by Quintiles/Expression Analysis, Durham, NC)89. Standard TaqManTM Assays (Applied Biosystems/ThermoFisher Scientific, Foster City, CA) were used to assess the expression of 93 genes selected based on their selectivity and sensitivity to important hepatic receptors known to be modulated by environmental chemicals; importance in human hepatocyte functionality; and hepatotoxicity. […]
As for `COC(=O)c1c(Cl)c(Cl)c(C(=O)OC)c(Cl)c1Cl`, the compound was called inactive.

On to `COc1ccc2sc(C(=O)Nc3nnn[nH]3)c(OC(C)C)c2c1`, for which the AC50 is 39.2 µM (active).

With `CCOC(=O)CC(CC(=O)OCC)(OC(C)=O)C(=O)OCC`, the compound was classed as inactive.

With `CCn1nc(Cc2ccccc2)cc1C1CCN(C[C@H]2C[C@H](N(C)[C@@H](C(=O)O)C(C)C)C[C@@H]2c2cccc(F)c2)CC1`, the outcome was inactive.

`COCCOCCOCCOC`: the compound was called inactive.

For the compound `Nc1ccc(Nc2ccccc2)cc1`, the outcome was inactive.

`CC(=O)OCCC(C)C`: the outcome was inactive.

With `C1N2CN3CN1CN(C2)C3`, the compound was called inactive.

Consider `O=C1OC(=O)C2C3C=CC(C3)C12` (stereo not given), for which the compound was called inactive.

For the compound `CCCCCCCCCCCCc1ccccc1`, the call was inactive.

Regarding `O=C(O)c1cc(N=Nc2ccc(S(=O)(=O)Nc3ccccn3)cc2)ccc1O`, the call was inactive.

With `CC1(C)C(=O)N(Br)C(=O)N1Br`, the outcome was inactive.

For `CCOC(=O)c1ccc(C2CCC(NC[C@H](O)COc3ccc(O)c(NS(C)(=O)=O)c3)CC2)cc1` (stereo not given in full), the call was inactive.

`O=C(OC[C@H]1O[C@@H](OC(=O)c2cc(O)c(O)c(OC(=O)c3cc(O)c(O)c(O)c3)c2)[C@H](OC(=O)c2cc(O)c(O)c(OC(=O)c3cc(O)c(O)c(O)c3)c2)[C@@H](OC(=O)c2cc(O)c(O)c(OC(=O)c3cc(O)c(O)c(O)c3)c2)[C@@H]1OC(=O)c1cc(O)c(O)c(OC(=O)c2cc(O)c(O)c(O)c2)c1)c1cc(O)c(O)c(OC(=O)c2cc(O)c(O)c(O)c2)c1`: the AC50 was 9.48 µM (active).

Consider `Cn1cnc([N+](=O)[O-])c1Sc1ncnc2nc[nH]c12`, for which the call was inactive.

Consider `Clc1nc(Cl)c(Cl)c(Cl)c1Cl`, for which the result was inactive.

In the case of `CNS(=O)(=O)c1cc(C(=O)N2CCC(CCN3C4CCC3CC(n3c(C)nc5ccccc53)C4)(c3cccc(F)c3)CC2)c(Cl)cc1F` (stereo not given), the compound was classed as inactive.

Consider `COc1ccc(-n2nc(C(F)F)cc2-c2ccc(S(C)=O)cc2)cc1` (stereo not given), for which the compound was called inactive.

For `CNCc1ccc(NC(=O)c2c[nH]c3c2C(=O)CCC3)cc1`, the call was inactive.

Take `O=C(O)CC(O)C(=O)O` (stereo not given): the compound was called inactive.

In the case of `O=P(OC(CCl)CCl)(OC(CCl)CCl)OC(CCl)CCl`, the AC50 was 0.209 µM (active).

Regarding `CC[C@H]1CC[C@H](NCc2cc3c(cc2OC)[C@H]2C[C@H]2C(=O)N3C)[C@H](c2ccccc2)N1`, the call was inactive.

`CCCCC(CC)COC(=O)c1ccc(C(=O)OCC(CC)CCCC)cc1` (stereo not given): the result was inactive.

Take `CCOC(=O)COc1ccc2c(c1)CC(NCC(O)c1cccc(Cl)c1)CC2` (stereo not given): the result was inactive.

`COC(=O)CC(=O)OC`: the compound was classed as inactive.

As for `O=C(O)c1cccc(Oc2ccccc2)c1`, the result was inactive.

For the compound `O=c1[nH]c2ccc(S(=O)CCN3CCC(Cc4ccc(F)cc4)CC3)cc2o1` (stereo not given), the call was inactive.

With `CC(C)c1cccc(C(C)C)c1N1C(=O)c2ccc(O)cc2C1=O`, the outcome was inactive.

For the compound `O=C(O)CCN(C1(C(=O)NO)CCCC1)S(=O)(=O)c1ccc(Oc2ccc(F)cc2)cc1`, the compound was called inactive.

Consider `CN(C)c1ccc(Cc2ccc(N(C)C)cc2)cc1`, for which the call was inactive.

On to `C[C@](N)(Cc1ccc(O)c(O)c1)C(=O)O`, for which the compound was called inactive.

For the compound `CC(C)CCCCCCOC(=O)c1ccc(C(=O)OCCCCCCC(C)C)c(C(=O)OCCCCCCC(C)C)c1`, the compound was called inactive.

Take `COc1cccc(-c2ccc(/C=C\CN3CCCCCC3)cc2Cl)c1`: the compound was classed as inactive.

As for `O=C1CCC(N2C(=O)c3ccccc3C2=O)C(=O)N1` (stereo not given), the outcome was inactive.

As for `CC[C@H](C)C(=O)O[C@H]1C[C@@H](C)C=C2C=C[C@H](C)[C@H](CC[C@@H]3C[C@@H](O)CC(=O)O3)[C@H]21`, the compound was classed as inactive.

For the compound `O=C(CCCCCCCCc1cccnc1)N1CCC(C=C(c2ccccc2)c2ccccc2)CC1`, the compound was called inactive.

On to `CC1=CC(=O)CC(C)(C)C1`, for which the compound was classed as inactive.

As for `CC(C)CCCCCCCOC(=O)CCCCC(=O)OCCCCCCCC(C)C`, the result was inactive.

Regarding `Fc1ccccc1[C@@H](F)COC1CCC(Nc2ncnc3[nH]ncc23)CC1` (stereo not given in full), the compound was classed as inactive.

Turning to `CCCCCCCCCCCCCCCO`, the compound was classed as inactive.

Values taken from PubChem BioAssay (EPA / NIEHS).
